According to the supplement of paper PMC8728848:
This excerpt belongs to a sample that is enriched for the strongest signals.

Key:
Experiment in all cases: glycan array binding signal (z-score within array); higher = stronger binding
Details in all cases: glycan notation: IUPAC condensed, linker removed
Fuc(a1-2)Gal(b1-4)GlcNAc = biological target: Fuc(a1-2)Gal(b1-4)GlcNAc
Method in brief: (§1)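 Columns mapping to the same glycan were averaged after glycan names were converted to IUPAC-condensed notation. The data come from 3228 arrays in the Consortium for Functional Glycomics database, limited to those with an available protein sequence. Binding is reported as a within-array Z-score averaged across arrays of one protein sequence and across linkers.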

[1] = biological target: Fuc(a1-2)Gal(b1-4)GlcNAc(b1-2)Man(a1-3)[Fuc(a1-2)Gal(b1-4)GlcNAc(b1-2)Man(a1-6)]Man(b1-4)GlcNAc(b1-4)[Fuc(a1-6)]GlcNAc
Method in brief: as §1

[2] = biological target: Fuc(a1-2)Gal6S(b1-3)GlcNAc
Method in brief: as §1

[3] = biological target: Fuc(a1-2)Gal6S(b1-3)GlcNAc6S
Method in brief: as §1

Fuc(a1-2)[Gal(a1-3)]Gal = biological target: Fuc(a1-2)[Gal(a1-3)]Gal
Method in brief: as §1

[4] = biological target: Fuc(a1-2)[Gal(a1-3)]Gal(b1-3)GlcNAc
Method in brief: as §1

[5] = biological target: Fuc(a1-2)[Gal(a1-3)]Gal(b1-3)GlcNAc(b1-2)Man(a1-3)[Fuc(a1-2)[Gal(a1-3)]Gal(b1-3)GlcNAc(b1-2)Man(a1-6)]Man(b1-4)GlcNAc(b1-4)[Fuc(a1-6)]GlcNAc
Method in brief: as §1

[6] = biological target: Fuc(a1-2)[Gal(a1-3)]Gal(b1-4)GlcNAc(b1-6)GalNAc
Method in brief: as §1

[7] = biological target: Fuc(a1-2)[GalNAc(a1-3)]Gal(b1-3)GlcNAc(b1-2)Man(a1-3)[Fuc(a1-2)[GalNAc(a1-3)]Gal(b1-3)GlcNAc(b1-2)Man(a1-6)]Man(b1-4)GlcNAc(b1-4)[Fuc(a1-6)]GlcNAc
Method in brief: as §1

[8] = biological target: Fuc(a1-2)[GalNAc(a1-4)]Gal(b1-4)GlcNAc
Method in brief: as §1

[9] = biological target: Fuc(a1-3)[Gal(b1-4)]GlcNAc
Method in brief: as §1

[10] = biological target: Fuc(a1-3)[Gal(b1-4)]GlcNAc(b1-6)GalNAc
Method in brief: as §1

Gal(a1-3)Gal(b1-3)GlcNAc = biological target: Gal(a1-3)Gal(b1-3)GlcNAc
Method in brief: as §1

[11] = biological target: Gal(a1-3)Gal(b1-3)GlcNAc(b1-2)Man
Method in brief: as §1

[12] = biological target: Gal(a1-3)Gal(b1-3)GlcNAc(b1-2)Man(a1-3)[Gal(a1-3)Gal(b1-3)GlcNAc(b1-2)Man(a1-6)]Man(b1-4)GlcNAc(b1-4)GlcNAc
Method in brief: as §1

[13] = biological target: Gal(a1-3)Gal(b1-3)GlcNAc(b1-3)GalNAc
Method in brief: as §1

[14] = biological target: Gal(a1-3)Gal(b1-4)GlcNAc(b1-2)Man(a1-3)[Gal(a1-3)Gal(b1-4)GlcNAc(b1-2)Man(a1-6)]Man(b1-4)GlcNAc(b1-4)GlcNAc
Method in brief: as §1

[15] = biological target: Gal(a1-3)Gal(b1-4)[Fuc(a1-3)]GlcNAc
Method in brief: as §1

Gal(a1-3)GalNAc = biological target: Gal(a1-3)GalNAc
Method in brief: as §1

[16] = biological target: Gal(a1-3)[Gal(a1-4)]Gal(b1-4)GlcNAc
Method in brief: as §1

Gal(b1-3)GalNAc(b1-3)Gal = biological target: Gal(b1-3)GalNAc(b1-3)Gal
Method in brief: as §1

[17] = biological target: Gal(b1-3)GlcNAc(b1-2)Man(a1-3)[Gal(b1-3)GlcNAc(b1-2)Man(a1-6)]Man(b1-4)GlcNAc(b1-4)[Fuc(a1-6)]GlcNAc
Method in brief: as §1

[18] = biological target: Gal(b1-3)GlcNAc(b1-3)Gal(b1-4)GlcNAc(b1-2)[Gal(b1-3)GlcNAc(b1-3)Gal(b1-4)GlcNAc(b1-6)]Man(a1-6)[Gal(b1-3)GlcNAc(b1-3)Gal(b1-4)GlcNAc(b1-2)Man(a1-3)]Man(b1-4)GlcNAc(b1-4)[Fuc(a1-6)]GlcNAc
Method in brief: as §1

Gal(b1-3)GlcNAc6S = biological target: Gal(b1-3)GlcNAc6S
Method in brief: as §1

[19] = biological target: Gal(b1-3)[Fuc(a1-4)]GlcNAc
Method in brief: as §1

[20] = biological target: Gal(b1-3)[Fuc(a1-4)]GlcNAc(b1-6)GalNAc
Method in brief: as §1

Gal(b1-4)GlcNAc(b1-2)Man = biological target: Gal(b1-4)GlcNAc(b1-2)Man
Method in brief: as §1

[21] = biological target: Gal(b1-4)GlcNAc(b1-2)[Gal(b1-4)GlcNAc(b1-4)]Man(a1-3)[GlcNAc(b1-4)][Gal(b1-4)GlcNAc(b1-2)[Gal(b1-4)GlcNAc(b1-6)]Man(a1-6)]Man(b1-4)GlcNAc(b1-4)GlcNAc
Method in brief: as §1

[22] = biological target: Gal(b1-4)GlcNAc(b1-3)Gal(b1-4)GlcNAc
Method in brief: as §1

[23] = biological target: Gal(b1-4)GlcNAc(b1-6)Gal(b1-4)GlcNAc
Method in brief: as §1

B1: FimA-N2 (Actinomyces oris) (protein)
chain: MHHHHHHSSGVDLGTENLYFQSNAWIYDVNVYPKNEAIDVDKTIQAQKLNGYGVGSLIKFPVESTAPTLDAKSFYKYFQLKDTLDERLSEVTATDVSLEGTPLQPTDYKVETKQQTVTVTFTAEGLKKIKAAPGKKVSAVFQGKVTKAGNGAITNRAQVISDTLYAEQPPTPETPPTDPENPPTSDEVISRWGDLSIKKVDTHQQGQTKA
glycan array binding signal (z-score) (Fuc(a1-2)Gal(b1-4)GlcNAc): 0.416
glycan array binding signal (z-score) [1]: 2.43
glycan array binding signal (z-score) [2]: 1.35
glycan array binding signal (z-score) [3]: 3.98
glycan array binding signal (z-score) (Fuc(a1-2)[Gal(a1-3)]Gal): 1.78
glycan array binding signal (z-score) [4]: -0.75
glycan array binding signal (z-score) [5]: -0.838
glycan array binding signal (z-score) [6]: 2.61
glycan array binding signal (z-score) [7]: -0.909
glycan array binding signal (z-score) [8]: 0.482
glycan array binding signal (z-score) [9]: -0.144
glycan array binding signal (z-score) [10]: -0.225
glycan array binding signal (z-score) (Gal(a1-3)Gal(b1-3)GlcNAc): 1.02
glycan array binding signal (z-score) [11]: 2.25
glycan array binding signal (z-score) [12]: 0.101
glycan array binding signal (z-score) [13]: -0.826
glycan array binding signal (z-score) [14]: -1.06
glycan array binding signal (z-score) [15]: -1.47
glycan array binding signal (z-score) (Gal(a1-3)GalNAc): -0.66
glycan array binding signal (z-score) [16]: 2.77
glycan array binding signal (z-score) (Gal(b1-3)GalNAc(b1-3)Gal): -0.678
glycan array binding signal (z-score) [17]: 2.23
glycan array binding signal (z-score) [18]: 3.71
glycan array binding signal (z-score) (Gal(b1-3)GlcNAc6S): -0.106
glycan array binding signal (z-score) [19]: 0.004
glycan array binding signal (z-score) [20]: -0.651
glycan array binding signal (z-score) (Gal(b1-4)GlcNAc(b1-2)Man): -0.413
glycan array binding signal (z-score) [21]: -0.356
glycan array binding signal (z-score) [22]: 1.55
glycan array binding signal (z-score) [23]: -0.5
